In PMC4336329 (PLoS ONE, 2015):
The whole screen tested about 310,000 compounds, of which about 14,000 (4.5%) showed an effect of 50% or more. The effect is printed as a negative number. The list comes from a sample in which strong results are over-represented; it also holds similar structures and randomly drawn compounds.

Target: human ether-à-go-go-related gene (hERG) potassium channel (human, UniProt Q12809)
Experiment: primary screen, population patch clamp on CHO cells stably expressing hERG; higher = less effect of the substance
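Further: peak tail current of the secondary pulse compared with the same well before compound.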

Chain of human ether-à-go-go-related gene (hERG) potassium channel (Q12809 whole entry, looked up): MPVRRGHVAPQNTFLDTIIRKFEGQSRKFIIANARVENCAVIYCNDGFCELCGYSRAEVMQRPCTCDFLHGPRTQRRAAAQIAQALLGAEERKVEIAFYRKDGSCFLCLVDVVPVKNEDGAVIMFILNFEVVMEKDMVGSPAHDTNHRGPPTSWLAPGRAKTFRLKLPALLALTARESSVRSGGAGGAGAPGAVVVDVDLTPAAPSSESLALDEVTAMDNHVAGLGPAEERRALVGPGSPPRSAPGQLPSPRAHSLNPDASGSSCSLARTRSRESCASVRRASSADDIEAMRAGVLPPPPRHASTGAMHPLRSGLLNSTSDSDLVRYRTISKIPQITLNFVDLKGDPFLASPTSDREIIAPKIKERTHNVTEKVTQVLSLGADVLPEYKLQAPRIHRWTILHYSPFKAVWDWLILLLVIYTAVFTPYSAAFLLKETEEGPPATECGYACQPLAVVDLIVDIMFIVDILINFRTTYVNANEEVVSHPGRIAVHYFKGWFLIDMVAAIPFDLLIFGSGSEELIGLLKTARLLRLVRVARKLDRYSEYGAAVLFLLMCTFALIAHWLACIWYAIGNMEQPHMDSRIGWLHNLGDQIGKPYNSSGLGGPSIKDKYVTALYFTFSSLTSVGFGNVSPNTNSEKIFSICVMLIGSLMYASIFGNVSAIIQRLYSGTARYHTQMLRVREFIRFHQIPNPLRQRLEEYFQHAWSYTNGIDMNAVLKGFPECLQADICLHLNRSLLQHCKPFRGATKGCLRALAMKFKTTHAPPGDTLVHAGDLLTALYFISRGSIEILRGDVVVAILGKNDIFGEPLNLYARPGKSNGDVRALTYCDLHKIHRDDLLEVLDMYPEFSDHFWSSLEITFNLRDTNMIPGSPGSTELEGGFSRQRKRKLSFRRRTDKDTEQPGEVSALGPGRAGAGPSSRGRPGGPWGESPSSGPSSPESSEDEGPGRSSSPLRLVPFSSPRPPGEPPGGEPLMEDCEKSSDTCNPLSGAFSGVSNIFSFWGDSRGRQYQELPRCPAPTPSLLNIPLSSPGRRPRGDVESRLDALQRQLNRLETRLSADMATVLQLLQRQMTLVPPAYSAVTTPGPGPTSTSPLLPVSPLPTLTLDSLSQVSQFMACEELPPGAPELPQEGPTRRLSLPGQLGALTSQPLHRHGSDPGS

Row | SMILES | hERG current change (%, negative = inhibition) at 10uM [%]
1 | Cc1ccccc1Nc1nc(N)nc(COC(=O)CCNS(=O)(=O)c2ccccc2)n1 | -9.32
2 | O=C(c1ccc2c(c1)N(Cc1ccccc1)CCS2)N1CCC2(CC1)OCCO2 | -56.1
3 | COc1ccc(CNC(=O)C2CCCN(c3nccc(C)n3)C2)cc1 (stereo not shown) | -0.849
4 | Cc1cc(N2CCCC(C(=O)Nc3ccc4c(c3)CCC4)C2)n2ncnc2n1 (stereo not shown) | -57.2
5 | Cc1cc2oc(=O)cc(C)c2cc1NC(=O)CCC(=O)O | 7.75
6 | CCOC(=O)C1CCN(C(=O)CN(c2ccc(OC)c(OC)c2)S(=O)(=O)c2ccccc2)CC1 | -14.7
7 | O=C(Nc1ncn[nH]1)c1cc(S(=O)(=O)Nc2cccc(C(F)(F)F)c2)ccc1Cl | 17.8
8 | Cn1cc(C(=O)N2CCN(c3cccc(Cl)c3)CC2)c(=O)c2cc(S(=O)(=O)N3CCOCC3)ccc21 | -17.6
9 | COc1ccc(CNC2CC(=O)N(C)C2=O)cc1 (stereo not shown) | 13.6
10 | CCOc1ncccc1C(=O)OCC(=O)Nc1cc(S(=O)(=O)N(CC)CC)ccc1C | -42.8
11 | CCOc1cccc2c1OC1(C)CC2NC(=O)N1c1cccc(C(=O)N2CCN(c3ccccn3)CC2)c1 (stereo not shown) | -1.89
12 | Cc1ccccc1N1C(=O)C2ON(c3ccccc3)C(c3ccco3)C2C1=O (stereo not shown) | 16.8
13 | C/C(=C\c1ccc(Br)cc1)C(=O)c1c(C)cc(C)[nH]c1=O | 8
14 | Cc1ccc(-n2nc3c(N4CCC(C(=O)N5CCN(C)CC5)CC4)nnc(C)c3c2C)cc1 | 11.9
15 | O=C(NC(=S)NCC1CCCO1)c1ccc([N+](=O)[O-])cc1 (stereo not shown) | -16.6
16 | CC(=O)N1CC(C)Sc2ccc(S(=O)(=O)NCc3ccccc3Cl)cc21 (stereo not shown) | -8.78
17 | COC(=O)C1CCN(C(=O)COC(=O)c2ccc(=O)n(Cc3ccccc3)n2)CC1 | -4.78
18 | O=C(CSc1nc(-c2ccc(F)cc2)cs1)N1CCN(C(=O)c2ccco2)CC1 | -57
19 | CN(C)CCCn1c2c(c(SCC(=O)Nc3cccc4ccccc34)nc1=O)CCCC2 | -45.6
20 | COc1ccc(CCn2nnnc2C(C(C)C)N2CCN(c3ncccn3)CC2)cc1OC (stereo not shown) | -5.93
21 | NC(=O)C1(N2CCCCC2)CCN(Cc2ccccc2)CC1 | 2.53
22 | COc1ccc(-c2cn(Cc3ccc(C(N)=O)cc3)c(-c3ccc(Cl)nc3)n2)cc1 | -71.4
23 | COc1cc(CNC2CCCc3ccccc32)cc(OC)c1OC.O=C(O)C(=O)O (stereo not shown) | -13.9

Row | SMILES | hERG current change (%, negative = inhibition) at 10uM [%]
24 | O=C(O)c1ccc(Oc2ccc(C(F)(F)F)cn2)cc1 | 17.5
25 | Cc1ccsc1C(=O)C1CCCN(Cc2cnc(N(C)C)s2)C1 (stereo not shown) | -9.23
26 | O=C(CCNC(=O)c1ccc(Br)cc1)Nc1cccc(S(=O)(=O)N2CCCCC2)c1 | -36.1
27 | CSCCC(NC(=O)C12CC3CC(CC(C3)C1)C2)C(=O)OCC(=O)c1ccccc1 (stereo not shown) | 12.7
28 | CCC(C)Nc1nc(-c2cccc(OC)c2O)nc2ccccc12 (stereo not shown) | -5.73
29 | Cc1ccc(NC(=O)C2CCCN2S(=O)(=O)c2ccc(-c3ccc(=O)[nH]n3)s2)c(C)c1 (stereo not shown) | -15.4
30 | Cc1ccc(C(=O)Nc2ccc(N3CCN(S(C)(=O)=O)CC3)cc2)cc1 | 4.23
31 | O=C(NCc1ccco1)/C(=C\c1cccnc1)NC(=O)c1ccccc1F | -51.1
32 | Cc1ccc(C2(C)NC(=O)N(CC(=O)NNC(=O)c3ccoc3C)C2=O)cc1 (stereo not shown) | 26.6
33 | N#CCc1ccc(NC(=O)c2ccc(S(=O)(=O)N3CCCC3)cc2)cc1 | 16.9
34 | COc1ccc(N/N=C(\C#N)C(=N)N2CCOCC2)cc1 | 11.4
35 | COc1ccc2cc(CCNC(=O)c3ccco3)c(=O)[nH]c2c1 | -2.81
36 | O=C(NCCCN1CCCC1=O)c1cc(S(=O)(=O)N2CCOCC2)ccc1Cl | 13.9
37 | COc1ccc2cc3cc(C(=O)NCCN4CCc5ccccc5C4)oc3nc2c1 | -63.3
38 | CCC1CCCCN1C(=O)CSc1nc2ccsc2c(=O)n1Cc1ccccc1 (stereo not shown) | -78.3
39 | c1ccc2c(c1)ncn2-c1ccc(-c2ccnc3ncnn23)cc1 | -68
40 | CCOC(=O)c1ccccc1NC(=O)c1cn(-c2ccc(C)c(C)c2)c(=O)c2ccccc12 | -2.12
41 | COc1cc(C=O)ccc1OCCOCCOc1ccc(Cl)cc1 | -37.6
42 | COc1ccc(NC(=O)CN2CCCCCC2)cc1OC | 3.79
43 | COc1ccc(NC(=O)c2cc([N+](=O)[O-])ccc2NC(=O)CNC2CCCCC2C)c(OC)c1 (stereo not shown) | -76.3
44 | COc1ccc(C(C)=O)cc1COC(=O)c1ccc(C)c(S(=O)(=O)N2CCOCC2)c1 | -19.8
45 | COC(=O)c1ccccc1NC(=O)c1cccs1 | 1.38
46 | COc1ccc(/C=N/n2cnc3c([nH]c4ccccc43)c2=O)cc1CO | 11.2

Row | SMILES | hERG current change (%, negative = inhibition) at 10uM [%]
47 | CC(=O)Nc1ccccc1C(F)(F)F | 21.2
48 | COc1cc(Cl)ccc1OCc1cc(C(=O)N(C)CCc2c(C)n[nH]c2C)no1 | -19.5
49 | CC(C)=CCN1CCN(Cc2cccn2-c2ccccn2)CC1CCO (stereo not shown) | -55.4
50 | Cc1cccc(NCc2ccccc2)c1 | 5.29
51 | CCCCCC(=O)N1CCN(CCN=CC2=C(O)CC(c3ccco3)CC2=O)CC1 (stereo not shown) | -76.2
52 | O=C(NCCNc1ccc(Cl)cc1[N+](=O)[O-])c1cccnc1 | -29.4
53 | COc1ccc(CN2C[C@H](C)[C@@H](CC(=O)NCc3ccccc3)C2=O)cc1 | -10.7
54 | Cn1c(CNc2nc3ccccc3n2C)nc2ccccc21 | -15.2
55 | Cc1cccc(C(=O)N2CCN(Cc3nc4sc5c(c4c(=O)[nH]3)CCCC5)CC2)c1 | -58.4
56 | CCCn1c(NC(=O)C2CCN(S(=O)(=O)c3cccs3)CC2)nc2ccccc21 | -68.8
57 | Cn1c(N)c(C(=O)COC(=O)CCCc2nc3ccccc3s2)c(=O)n(C)c1=O | 9.03
58 | COCc1ccc(C(=O)NC2CC(C)(C)Cc3c2cnn3-c2ccc(C)cc2)o1 (stereo not shown) | -39.3
59 | CC(C)(C)[C@@H]1CCC(=O)N(CC[C@H](Sc2ccccc2)c2ccccc2)CC1 | 17.1
60 | COc1ccccc1CN1CCN(Cc2nc(-c3ccc(C)cc3)oc2C)CC1 | -58.8
61 | COc1cc(NS(=O)(=O)c2ccc(NC(C)=O)cc2)ncn1 | 0.81
62 | Cc1cc(C(=O)OCC(=O)NCc2ccc3c(c2)OCO3)c2ccccc2n1 | -27.5
63 | CCOc1ccc(S(=O)(=O)NC(Cc2cnc[nH]2)C(=O)O)cc1 (stereo not shown) | 18.5
64 | Cc1cccc(N2CC(C(=O)OCc3ccc([N+](=O)[O-])cc3)CC2=O)c1 (stereo not shown) | -64
65 | O=C(c1oc(=O)c2ccccc2c1-c1ccccc1)N1CCOCC1 | -24.6
66 | CCOC(=O)c1cccc(NC(=O)COc2ccc([N+](=O)[O-])cc2)c1 | -68
67 | O=C(CCc1nc2ccccc2[nH]1)NCc1ccc2c(c1)OCO2 | -38.1
68 | Cc1ccc(CN2CCN(Cc3cccc(C)n3)CC2CCO)cc1 (stereo not shown) | -40.2
69 | Cc1ccc(O)c(C2=Nc3ccccc3N=C(c3cccc([N+](=O)[O-])c3)C2)c1 | 20.9

Row | SMILES | hERG current change (%, negative = inhibition) at 10uM [%]
70 | COc1ccc(/C=C/C(=O)Nc2cc(S(=O)(=O)N3CCCCC3)ccc2N2CCCCC2)cc1OC | 4.11
71 | C[N+]1(CCC(C(N)=O)(c2ccccc2)c2ccccc2)CCCCC1.[Br-] | 10.7
72 | CCC(C(=O)NC1CCCC1)N(C(=O)c1snc(C(N)=O)c1N)c1ccc(OC)c(OC)c1 (stereo not shown) | 15.5
73 | Cn1c(=O)c2c(nc(CN3CCN(Cc4ccccc4)CC3)n2Cc2ccc(F)cc2)n(C)c1=O | -67.2
74 | O=C1CC(NNc2nc3ccccc3s2)C(=O)N1c1ccc(F)cc1 (stereo not shown) | 3.25
75 | COc1ccccc1NC(=S)NNC(=O)c1c(Cl)c(C)nn1C | 32.8
76 | O=C(NCCN1C(=O)S/C(=C\c2cccnc2)C1=O)c1ccc([N+](=O)[O-])s1 | 5.15
77 | COC(=O)c1ccccc1NC(=O)c1cccc(COc2ccccc2Cl)c1 | 10.6
78 | Cc1ccc(OCC(=O)c2ccc3c(c2)CCCC3)cc1C | 4.7
79 | O=c1c2ccccc2oc2ccc(-c3ccc4[nH]ccc4c3)cc12 | -2.53
80 | CCCCc1nc2ccccc2c(N)c1CCC.O=C(O)c1cc([N+](=O)[O-])ccc1Cl | -66.4
81 | COc1ccccc1N1CCN(C2CC(=O)N(c3ccccc3)C2=O)CC1 (stereo not shown) | 24.1
82 | COc1ccc(/C(C)=N/NC(=O)C2C3CCCCC32)c(OC)c1 (stereo not shown) | -0.79
83 | Nc1[nH]nc2nc3ccccc3cc12 | 23
84 | CCn1c(CNC(=O)COc2ccc(C(C)C)cc2)nnc1SCC(=O)Nc1ccccc1F | -60.1
85 | COc1ccccc1CNc1nc2ccccc2n1CCN1CCCCC1 | -61.5
86 | FC(F)(F)c1cccc(-c2nnc3ccc(C(F)(F)F)cn23)c1 | -65.2
87 | COc1ccccc1/C=N/NC(=O)c1ccc(CN2C(=O)c3cccc4cccc2c34)cc1 | 2.35
88 | O=C(COc1ccc(Cl)cc1)N1CCN(c2ncccn2)CC1 | -9.42
89 | COc1ccc(C(=O)C(C)OC(=O)c2nc3nccc(C)n3n2)cc1 (stereo not shown) | 2.98
90 | O=[N+]([O-])c1ccc(Cl)c(/C=N/N2CCN(Cc3ccc(Cl)cc3)CC2)c1 | 4.9
91 | O=C(NCc1cccnc1)c1cn(-c2ccccc2)nc1-c1ccccc1 | -24.3
